{
  "source": "ChEMBL document CHEMBL4513216",
  "about": "“Probing the Open Global Health Chemical Diversity Library for Multistage-Active Starting Points for Next-Generation Antimalarials” (ACS Infect Dis, 2020)",
  "note": "About 2,100 (3.2%) of roughly 65,000 compounds showed an effect of 50% or more. The median lay at about -52%. The sample holds strong results, similar compounds and a random draw of the others, so the mix is not that of the screen.",
  "data": [
    {"test_system": "Plasmodium falciparum", "test": "Screen against P. falciparum Asexual Blood Stage (ABS), at 5uM", "format": "functional, Dd2", "settings": "tested at 5 uM", "units": {"INHIBITION": "%"}, "values": [
      {"smiles": "CO[C@@H]1CC[C@H]2[C@H]1OCCN2CC1CCOCC1", "INHIBITION": -21.2},
      {"smiles": "COc1cc(CNC(C)Cn2cccn2)cc2c1OCCO2", "note": "(stereo not drawn)", "INHIBITION": -31},
      {"smiles": "O=S(=O)(NCCN1CC=CC1)c1ccc(Cl)cc1", "INHIBITION": 76.2},
      {"smiles": "COCCO[C@@H]1C[C@H]2CN(C(=O)c3cccnc3)CCN2C1", "INHIBITION": -84.1},
      {"smiles": "c1ccc(N2CCCC3(CCN(Cc4ccsc4)C3)C2)nc1", "note": "(stereo not drawn)", "INHIBITION": 82.6},
      {"smiles": "COc1cccc(CNCc2ccc(F)cc2Cl)c1O", "INHIBITION": 79.5},
      {"smiles": "c1cc(CN2CCCC23CCCN(Cc2ccoc2)C3)ccn1", "note": "(stereo not drawn)", "INHIBITION": -105},
      {"smiles": "c1ccc(CN2CCN3C[C@H](Oc4cncnc4)C[C@H]3C2)nc1", "INHIBITION": -102},
      {"smiles": "COCCN1C[C@@H]2[C@@H](OC)CCN(Cc3cccc(C)n3)[C@@H]2C1", "INHIBITION": -1.19},
      {"smiles": "Cn1ncc2c(N3CCCN4CCC[C@H]4C3)nc(C(C)(C)C)nc21", "INHIBITION": -68.8},
      {"smiles": "Cc1nn(C)c2nc(N3CCCCC3c3cccnc3)sc12", "note": "(stereo not drawn)", "INHIBITION": -114},
      {"smiles": "COCc1cn(C[C@H]2C[C@@H]3CCN2C[C@@H]3C(=O)N2CCOCC2)nn1", "INHIBITION": -65.4},
      {"smiles": "CN(C)C(=O)N1CCC2(C1)CN(c1cccnc1)C(=O)CN2C", "note": "(stereo not drawn)", "INHIBITION": -35.4},
      {"smiles": "CN1CCCC(Cc2nccnc2Cl)CC1", "note": "(stereo not drawn)", "INHIBITION": 5.74},
      {"smiles": "CC(C)CN1C(=O)C2(CCCC2)NC1c1cccnc1", "note": "(stereo not drawn)", "INHIBITION": -8.76},
      {"smiles": "NC(=O)CN1CCCN(C(=O)Cc2ccc(Br)cc2)CC1", "INHIBITION": -114},
      {"smiles": "Cc1ccc(CN2C[C@H]3OC(=O)N(Cc4ccccn4)[C@H]3C2)o1", "INHIBITION": -74.6},
      {"smiles": "COCC(=O)NC(C)Cc1ccc(Br)cc1", "note": "(stereo not drawn)", "INHIBITION": 17.4},
      {"smiles": "OC1(c2ccc(F)cc2)CCN(Cc2ccccc2N2CCCC2)CC1", "INHIBITION": 71.9},
      {"smiles": "CCN1CCN(c2ccc(F)cc2C(C)NCc2ccnn2C)CC1", "note": "(stereo not drawn)", "INHIBITION": 76.3},
      {"smiles": "CCc1c(C)[nH]c(C2(N)CCCC2)nc1=O", "INHIBITION": -43.5},
      {"smiles": "CCN1CCN(Cc2nc(CC(C)C)no2)CC1", "INHIBITION": 34.7},
      {"smiles": "c1ccc2nc(CN3CCCC3c3noc(C4CC4)n3)ccc2c1", "note": "(stereo not drawn)", "INHIBITION": 72.7},
      {"smiles": "Cc1cc(CN2C[C@@H]3COC[C@@H](C(=O)N4CCCCO4)[C@@H]3C2)no1", "INHIBITION": -31.1},
      {"smiles": "CN1CC=C(c2noc(CCC(=O)N3CCOCC3)n2)CC1", "INHIBITION": -132},
      {"smiles": "COC[C@H](C)Nc1cc(C)c2ccc(SC)cc2n1", "INHIBITION": 75.5},
      {"smiles": "Clc1cc(N2CCN3CCCCC3C2)nc2[nH]ccc12", "note": "(stereo not drawn)", "INHIBITION": 42.6},
      {"smiles": "CC(=O)N1CCC2(CC1)c1ncc(-c3cccnc3)n1CCN2C", "INHIBITION": -45.5},
      {"smiles": "COc1cc(F)ccc1C(C(=O)O)N(C)CCN1CCCC1", "note": "(stereo not drawn)", "INHIBITION": 72.3},
      {"smiles": "CC[C@H](N)Cn1nc(-c2cccs2)oc1=O", "INHIBITION": -186},
      {"smiles": "CN(CCCOc1ccccc1)C(=O)c1csc(-c2nnc[nH]2)n1", "INHIBITION": 77.1},
      {"smiles": "CC(Cc1cccc(Cl)c1)NC(=O)NCc1ncnn1C", "note": "(stereo not drawn)", "INHIBITION": -104},
      {"smiles": "c1cc([C@H]2C[C@@H]3CCN(Cc4nccs4)C[C@H]3O2)ncn1", "INHIBITION": -99.9},
      {"smiles": "CC(C)NC(=O)NC[C@H]1C[C@@H]2CCN1C[C@@H]2CN(C)c1ccccc1", "INHIBITION": -37.9},
      {"smiles": "Cc1cc(CN2CC[C@@H]3O[C@@H](c4nnc(C)o4)C[C@H]3C2)no1", "INHIBITION": -68.8},
      {"smiles": "CC(C)(C)C(=O)N1C[C@H](c2ccsc2)[C@H]2CN(C3CCCC3)CC[C@H]21", "INHIBITION": 72.6},
      {"smiles": "O=C1NCC2(CCCN(Cc3cccnc3)C2)Oc2ccccc21", "note": "(stereo not drawn)", "INHIBITION": -134},
      {"smiles": "O=C(Nc1cccnc1)[C@H]1CN(C2CCCC2)C[C@H]2OCC[C@@H]12", "INHIBITION": -39.7},
      {"smiles": "CN(Cc1ccco1)[C@@H]1CN(Cc2ccsc2)C[C@@H]2CCCO[C@@H]21", "INHIBITION": 76},
      {"smiles": "CCCN(C(=O)c1cccnc1)c1nc2c(s1)CCc1c-2cnn1C", "INHIBITION": 82.4},
      {"smiles": "COCCCNC(=O)c1cn(C(C)(C)C)c2ncccc12", "INHIBITION": -71.7},
      {"smiles": "c1cncc(OC[C@@H]2CC[C@H]3[C@H](CCN3Cc3cccs3)O2)c1", "INHIBITION": -15.5},
      {"smiles": "CN(C)C1Cc2ccccc2N(S(=O)(=O)c2cccc(C#N)c2)C1", "note": "(stereo not drawn)", "INHIBITION": 76.6},
      {"smiles": "c1cnc(NC[C@H]2OC[C@@H]3CCN(Cc4ccsc4)C[C@@H]32)nc1", "INHIBITION": -30.5},
      {"smiles": "COCCn1c(C(=O)NCc2n[nH]c(C)n2)cc2ccccc21", "INHIBITION": -74.2},
      {"smiles": "Cc1nc(-c2cc(Cl)cc3c2OC(CN)C3)c[nH]1", "note": "(stereo not drawn)", "INHIBITION": 94.4},
      {"smiles": "CC(C)=CCN1C[C@@H]2CC[C@H]1CN(C(=O)CSc1ccncc1)C2", "INHIBITION": -26.7},
      {"smiles": "Cc1nnc(N2CC[C@@H](OCC3CC3)[C@@H](Cc3ccccc3)C2)s1", "INHIBITION": 84.8},
      {"smiles": "Cc1nc(N2C[C@H]3CC[C@@H](C2)N3)nc2cc(S(C)(=O)=O)ccc12", "INHIBITION": -46.7},
      {"smiles": "CC(C)(C)n1ncc2c1NC(=O)CSC2c1ccsc1", "note": "(stereo not drawn)", "INHIBITION": -82.3},
      {"smiles": "CN(C)[C@@H]1CCN(C(=O)Cc2cccs2)[C@H]1Cc1cnn(C)c1", "INHIBITION": -4.87},
      {"smiles": "Cc1cc(CN2CC[C@H]3C[C@@H](C)O[C@@H]3C2)no1", "INHIBITION": -71.2},
      {"smiles": "CN(C)c1nccc(N2CCO[C@H]3CN(Cc4ccco4)C[C@H]32)n1", "INHIBITION": -22},
      {"smiles": "Cn1nc(-c2ccccc2)cc1[C@H]1CN2CC[C@H]1C[C@@H]2CNS(C)(=O)=O", "INHIBITION": 15},
      {"smiles": "CN1CCO[C@@H]2CN(S(=O)(=O)c3cccnc3)C[C@@H]2C1", "INHIBITION": -79},
      {"smiles": "Cc1cn2c(n1)C(CNCc1cccc3c1OCO3)CCC2", "note": "(stereo not drawn)", "INHIBITION": 82.1},
      {"smiles": "COc1cc(N2CC[C@@H]3OCCN(C)[C@H]3CC2)ncn1", "INHIBITION": -67.4},
      {"smiles": "CC(Cn1cccn1)NCc1csc2c1CCCC2", "note": "(stereo not drawn)", "INHIBITION": 39.2},
      {"smiles": "CCN(CC)CCN1CCO[C@H]2[C@@H](OCc3ccccn3)CC[C@@H]21", "INHIBITION": -115},
      {"smiles": "c1cc(CN2C[C@@H]3OCCN(CCN4CCCC4)[C@@H]3C2)ccn1", "INHIBITION": -104},
      {"smiles": "CC(Cc1cccc(F)c1)NCc1cnc(N2CCN(C)CC2)nc1", "note": "(stereo not drawn)", "INHIBITION": 67.6},
      {"smiles": "Cn1ncc2c(NC3CCSC3)nc(-c3ccncc3)nc21", "note": "(stereo not drawn)", "INHIBITION": 83.1},
      {"smiles": "CCN(C)c1nccc(N2CCN[C@H]3CS(=O)(=O)C[C@H]32)n1", "INHIBITION": -58.4}
    ]}
  ]
}
